The values below come from PubChem BioAssay AID651820 (National Center for Advancing Translational Sciences (NCATS), 2012).

The whole screen tested about 340,000 compounds, of which about 12,000 (3.5%) were called active. A call without a number means that no potency is given here. Inconclusive results (about 18%) are left out. For the sample, actives were picked, then their nearest neighbours and some compounds at random. A number with no mark means an inactive call. The call rests on the fitted dose curve; in most records, active means well fitted inhibition curve with a large enough effect; inconclusive means small, poorly fitted or top-dose-only effect, or another doubt; inactive means no such curve, though single readings can be large or run the other way.
Potency means the concentration at half of the fitted maximal effect.

The test in a line: qHTS Assay for Inhibitors of Hepatitis C Virus (HCV). To be noted: Huh7.5.1 HCVcc-Cre infection, luciferase reporter, 44 h; series mostly up to 41.8 µM. An outline of the steps: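 A cell-based infection assay in which seeded cells (1,000 per well) receive test compound after 4 h, are inoculated with HCVcc-Cre at approximately 0.5 moi, and are incubated 44 h before luminescence detection.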
(In general: qHTS replaces the single test concentration by a dilution series.)
In the case of `CCOc1ncccc1C(=O)Nc1ccc(S(=O)(=O)Nc2nc(C)cc(C)n2)cc1`, the Potency result is “inactive”.
On the same count and under the same terms, for `Cc1c(Cc2ccccc2)c(=O)oc2cc(OCC(N)=O)ccc12` the value was “inactive”; for `CCOc1ccccc1Nc1nnc(SCC(=O)NCC2CCCO2)s1` (stereo not drawn), “inactive”.
`Nc1nc(NCCCN2CCOCC2)nc(Nc2ccccc2)c1[N+](=O)[O-]`: the Potency entry was “inactive”.
On the same count and under the same terms, for `Nc1ccc2nn(-c3ccc(Cl)cc3)nc2c1` the value was “inactive”.
Still for that read-out and setting: in the case of `N#Cc1c(/N=C/N2CCCC2)oc(-c2ccccc2)c1-c1ccccc1` it was 14.1 µM (active); in that of `CC(C)N(Cc1ccccc1)C(=S)Nc1ccc(OC(F)F)cc1`, “inactive”; in that of `CCCCCCCN=C(C)c1ccccc1O`, “inactive”.
Same read-out and setting: in the case of `c1ccc(Cc2cc[n+](Cc3ccccc3)cc2)cc1` it was “inactive”; in that of `COc1ccc(-c2cc(C(=O)N/N=C/c3cccnc3)c3ccccc3n2)c(OC)c1`, “inactive”; in that of `COc1cccc(/C=N/Nc2ccc(Cl)nn2)c1`, “inactive”.
Regarding `COc1ccccc1NC(=O)COC(=O)COc1ccccc1F`, the Potency entry is “inactive”.
The same measure, in the same setting: for `COc1cc2[nH]c(O)c(C=O)c2cc1OC` the value was “inactive”; for `COc1cccc(NC(=O)C2C(c3ccccc3)C2(Cl)Cl)c1` (stereo not drawn), 12.6 µM (active).
Still for that read-out and setting: in the case of `COc1cccc(NC(=O)c2ccccc2SC)c1` it was “inactive”; in that of `Cc1ccccc1CSCCNC(=O)c1ccc(Cl)c(S(=O)(=O)N2CCOCC2)c1`, 11.2 µM (active).
The same measure, in the same setting: for `COc1cc(/C=C/C(=O)OCC(=O)c2ccccc2)cc(OC)c1OC` the value was “inactive”.
`Clc1ccc(Cn2ncc3c(NCc4cccnc4)ncnc32)cc1`: the Potency was 11.2 µM (active).
As to `CC(=O)NC12CC3CC(C1)CC(C(=O)N1CCN(S(=O)(=O)c4cccs4)CC1)(C3)C2`, the Potency entry was “inactive”.
Still for that read-out and setting: for `CCCN(C(=O)CSc1nnc(N)s1)c1c(N)n(Cc2ccccc2)c(=O)[nH]c1=O` the value was “inactive”.
The same measure, in the same setting: in the case of `CC(C)CN(C(=O)COC(=O)c1ccc(Cl)c(N)c1)c1c(N)n(Cc2ccccc2)c(=O)[nH]c1=O` it was “inactive”; in that of `COc1cc(/C=N/O)cc(Br)c1OS(=O)(=O)c1ccc(C)cc1`, “inactive”; in that of `CCCCCCSc1ccc([C@@H]2[C@@H]3C(=O)N(CC)C(=O)[C@@H]3[C@]3(C(=O)OC)CCCCN23)cc1OC`, “inactive”.
For `CCOC(=O)CSc1nc2c(c(=O)n(C)c(=O)n2C)n1Cc1ccccc1F`, the Potency result was “inactive”.
`COC(=O)[C@]1(C)N[C@H](CN(C)C(=O)c2ccc(C(C)(C)C)cc2)[C@@H]2C(=O)N(C)C(=O)[C@@H]21`: the activity change, negative = inhibition is -14.2% [at 8.37 µM].
For the compound `CCc1cccc(CC)c1NC(=S)NCc1ccc2[nH]c(C)cc2c1`, the Potency is 14.1 µM (active).
Still for that read-out and setting: for `COc1ccc(Nc2nc(-c3cccnc3)nc3ccccc23)cn1` the value was 7.94 µM (active); for `CC(=O)Nc1ccc(NC(=O)C2CCCN(S(=O)(=O)c3ccc(Cl)cc3)C2)cc1` (stereo not drawn), “inactive”.
Same read-out and setting: for `COc1ccc(-c2c(C#Cc3ccccc3)c3ccccc3n2C)cc1` the value was “inactive”.
As for `CN(C(=O)COC(=O)CCCc1c[nH]c2ccccc12)c1c(N)n(Cc2ccccc2)c(=O)[nH]c1=O`, the Potency entry is “inactive”.
With `COc1ccc(OCC(=O)Nc2ccc(N3CCC(C)CC3)cc2)cc1`, the Potency result is “inactive”.
On the same count and under the same terms, for `CCCCn1c(N)c(N(CCOC)C(=O)c2cccc(S(=O)(=O)N3CCCCC3)c2)c(=O)[nH]c1=O` the value was “inactive”; for `O=C1[C@@H](c2ccccc2)[C@@H](c2ccccc2)N1c1cccnc1`, 5.01 µM (active).
Same read-out and setting: in the case of `COc1ccc(-c2nn(-c3ccccc3)cc2C(=O)Nc2nccs2)cc1OC` it was 2.51 µM (active); in that of `Cc1nc2ccccc2c(=O)n1-c1ccc(F)c(NC(=O)c2cccs2)c1`, “inactive”; in that of `CCN(C(=O)CSc1cccc[n+]1[O-])c1ccccc1`, “inactive”.
Same read-out and setting: for `Cn1c(CN2CCOCC2)nc2cc(NC(=O)c3ccc(Cl)cc3)ccc21` the value was 2.82 µM (active).
`COc1ccc(CCNC(=O)COC(=O)C2CCCCC2)cc1`: the Potency result was “inactive”.
For the compound `O=C(c1ccc2c(c1)C(=O)N(Cc1ccncc1)C2=O)N1CCN(S(=O)(=O)c2ccc(OC(F)(F)F)cc2)CC1`, the Potency result was “inactive”.
The same measure, in the same setting: in the case of `CCCCn1c(N)c(N(CC)C(=O)c2ccc(N(C)S(=O)(=O)c3ccc(C)cc3)cc2)c(=O)[nH]c1=O` it was “inactive”; in that of `Cn1nnnc1SCC(=O)Nc1sccc1C(N)=O`, “inactive”; in that of `CCC(=O)c1cc(F)ccc1OCC(=O)Nc1ccc2c(c1)OCCO2`, “inactive”.
The same measure, in the same setting: for `CN(C)C(CNC(=O)c1cccc(S(=O)(=O)Nc2ccc(Br)cc2)c1)c1ccco1` (stereo not drawn) the value was “inactive”; for `CCOC(=O)N1CCN(CC(=O)c2c(C)[nH]c3ccccc23)CC1`, “inactive”.
Consider `CS(=O)(=O)c1ccc(C(=O)OCC(=O)NNC(=O)COc2ccc(Cl)cc2)cc1`, for which the Potency entry was “inactive”.
The same measure, in the same setting: in the case of `CN(CC(=O)Nc1ccc(F)c(F)c1F)C(=O)Cn1cnc2c1c(=O)n(C)c(=O)n2C` it was “inactive”.
The same measure, in the same setting: in the case of `O=C(Nc1ccc(N2CCN(C(=O)C3CC3)CC2)cc1)c1cccs1` it was “inactive”; in that of `COc1cc(C(=O)Nc2nccs2)cc(OC)c1OC`, 14.1 µM (active).
Still for that read-out and setting: for `COc1ccccc1-c1nn(Cc2ccccc2)cc1C(=O)N1CCN(c2ncccn2)CC1` the value was “inactive”; for `Cc1c(Cl)cnc(NC(=O)COC(=O)C2CCCC2)c1Cl`, “inactive”.
`NC(=O)COC(=O)/C=C/c1ccc2ccccc2n1`: the Potency entry is “inactive”.
Consider `O=S(=O)(O)c1nc2ccccc2n1Cc1ccc(Cl)cc1`, for which the Potency result is “inactive”.
As to `CCOc1ccc(NC(=O)NNC(=O)c2ccc(Cl)cc2Cl)cc1`, the Potency entry is “inactive”.
The same measure, in the same setting: for `COCCN(C(=O)CC1CCCCC1)c1c(N)n(CC(C)C)c(=O)[nH]c1=O` the value was “inactive”; for `COc1cccc(CC(=O)Nc2nc(-c3ccc(OC)c(OC)c3)cs2)c1`, 12.6 µM (active); for `Cc1cn(COC/C=C/c2ccccc2)c(=O)[nH]c1=O`, “inactive”.
The same measure, in the same setting: in the case of `COc1ccc(OC)c(NC(=O)COC(=O)Cc2ccsc2)c1` it was “inactive”; in that of `COc1cccc(NC(=O)C2CCCN2C(=O)OCc2ccccc2)c1` (stereo not drawn), “inactive”.
Still for that read-out and setting: in the case of `O=C(Cc1ccccc1)NC(=S)Nc1ccc(N2CCCCC2)cc1` it was “inactive”; in that of `CN=C(Nc1cccc(S(=O)(=O)N2CCOCC2)c1)c1ccccc1`, “inactive”.
With `Cc1nnc(N/N=C/c2ccccn2)[nH]c1=O`, the Potency is 3.55 µM (active).
The same measure, in the same setting: in the case of `CCOc1ccc(C(C)NC(=O)CN2C(=O)NC3(CCCCC3)C2=O)cc1OCC` (stereo not drawn) it was “inactive”.
The same measure, in the same setting: in the case of `COC(=O)Cc1ccc(OC(=O)C2CCN(S(=O)(=O)c3ccc(OC)c(OC)c3)CC2)cc1` it was “inactive”.
